Most compounds without a hit are left out; they make up all but 1.1% or so of the library.
SNCA expr inh = Primary qHTS assay for inhibitors of alpha-synuclein gene (SNCA) expression | Potency, µM (top dose mostly 57.2 µM), inactives show at the highest dose activity change, negative = inhibition, usual class: inhibitors | 140,000 tested, 0.17% active | HEK-293 SNCA-luciferase knock-in, luminescence, 24 h;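 further: potency means the concentration at half of the fitted maximal effect; plate controls were DMSO cells for no effect and cell-free wells for full effect; nearly all actives have a fitted effect of over 45% in size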
HEK293 viab = GF-AFC viability counterscreen for inhibitors of alpha-synuclein gene (SNCA) expression; AID 1671193, 2021; Potency, µM (titrated, usually from 57.1 µM), without a hit: at the highest dose activity change, negative = cytotoxicity, actives largely listed as cytotoxic; 150,000 tested, 0.12% active; HEK-293-SNCA-luc viability, GF-AFC fluorescence, 24 h;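 further: potency means the concentration at half of the fitted maximal effect; 0% = DMSO-treated cells and -100% = medium-only wells without cells; nearly all actives have a fitted effect of over 30% in size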
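Cytotoxicity counterscreen: after 24 h compound treatment of genome-edited SNCA-luciferase HEK-293 cells, live-cell protease substrate GF-AFC read by fluorescence after 30 min; activity scaled between DMSO (0%) and medium-only (-100%), curves Hill-fitted.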
GPT2 inhibitor = Primary qHTS assay for inhibitors of Glutamate pyruvate transaminase 2 (GPT2). Alanine aminotransferase 2 (Homo sapiens), Q8TD30. Recombinant GPT2, coupled pyruvate oxidase/HRP Amplex Red fluorescence. Potency, µM (titrated, usually from 57.7 µM), inactives show top-dose activity change, negative = inhibition, most hits filed as inhibitors. 100,000 tested, 0.25% active. AID 1671188, 2021; further: potency means the concentration at half of the fitted maximal effect; nearly all actives have a fitted effect of over 60% in size
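Fluorescence of coupled pyruvate oxidase/HRP/Amplex Red system (50uM Amplex, 30 min, dark) reports pyruvate formed by GPT2. Enzyme reaction: 10ng/uL GPT2, 2mM L-alanine, 250uM a-KG, 30 min room temperature, pH 7.5; 50uM AOA control.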
IP6K1 inh = Primary qHTS assay for small molecule inhibitors of Inositol hexaphosphate kinase 1 (IP6K1). Inositol hexakisphosphate kinase 1 (Homo sapiens), Q92551. IP6K1 kinase, ADP-Glo luminescence, 2 h; stronger effect = lower value. activity change, % (series mostly up to about 58 µM). 140,000 tested, 0.81% active; in the data active means activity change below about -25%
Target sequence (Q92551 whole entry, looked up): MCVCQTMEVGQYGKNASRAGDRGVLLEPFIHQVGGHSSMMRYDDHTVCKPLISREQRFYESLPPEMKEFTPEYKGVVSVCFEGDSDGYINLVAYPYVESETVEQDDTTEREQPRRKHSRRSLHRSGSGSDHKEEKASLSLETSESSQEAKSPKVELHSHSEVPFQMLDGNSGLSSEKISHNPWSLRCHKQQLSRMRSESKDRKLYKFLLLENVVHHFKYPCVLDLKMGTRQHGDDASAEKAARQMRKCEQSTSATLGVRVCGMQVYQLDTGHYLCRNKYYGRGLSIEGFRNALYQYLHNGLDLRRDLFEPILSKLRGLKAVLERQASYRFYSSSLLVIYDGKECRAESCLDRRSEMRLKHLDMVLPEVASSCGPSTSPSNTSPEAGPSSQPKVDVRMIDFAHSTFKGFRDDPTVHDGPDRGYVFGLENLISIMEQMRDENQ
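ADP-Glo luminescence measures ADP made by human IP6K1 during a 2 h RT reaction with ATP/IP6 (mix at 1.3 mM/130 uM); top library doses 57.5 and 19.1 uM final.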
Active calls of the source: *; i = inactive; ? = inconclusive; . = no result shown; ! = not active in a repeat; [ ] = dose if it differs, or a comment. Unless noted, the call rests on the fitted dose curve; in most records, active means well fitted curve in the direction sought with a large enough effect; inconclusive means small, poorly fitted or top-dose-only effect, or another doubt; inactive means no such curve, though single readings can be large; an effect the other way counts as inactive or inconclusive. Unless noted, on the % scale 0 is the no-effect control and ±100 the full control effect.

SMILES	SNCA expr inh	HEK293 viab	GPT2 inhibitor	IP6K1 inh
CCCCOC(=O)N1C[C@@H](C(N)=O)[C@@H]2Oc3c(C)cccc3[C@@H]21	.	.	.	2.7
COCCNC(=O)[C@@H]1C[C@H](Oc2ccccc2)CN1C(=O)c1sc(C)nc1C	21.5%	4.3%	i	-3.7
Cc1cccc(CNC(=O)c2ccc(Cn3c(SCc4cccc(F)c4)nc4cccnc43)cc2)c1	-7.1%	-11.3%	.	-52.6*
CC(CN1c2ccccc2Sc2ccccc21)N(C)C (stereo unspecified)	1.8%	4.2%	10µM*!	-16.6
Cc1cccc(-n2ncc3c(N4CCCC(C)C4)ncnc32)c1 (stereo unspecified)	3.98µM*	5.4%	.	-6.0
COc1cc(C2c3c(oc4cc(C)c(C)cc4c3=O)C(=O)N2CCCN2CCOCC2)ccc1O (stereo unspecified)	7.0%	-9.0%	.	37.0
O=C(CCC1CCN(c2cc(NC3CC3)ncn2)CC1)NCc1ccccc1Cl	8.91µM*	7.4%	-5.2%	15.2
CCCc1nc(C)c2c(=O)[nH]c(-c3cc(S(=O)(=O)N4CCN(CC)CC4)ccc3OCC)nn12	?	27.1µM*!	?	-12.6
CC1CCCN(C(=O)c2cc3ccc4cccnc4c3[nH]2)C1 (stereo unspecified)	2.24µM*	?	.	-5.2
Cc1ccc2c(CN3CCN(Cc4ccccc4Cl)CC3)cc(=O)oc2c1	-5.4%	0.9%	.	-15.8
c1ccc(OCC2CN(Cc3ccc4[nH]ccc4c3)CC23CN(c2ccccc2)C3)cc1 (stereo unspecified)	20µM*	?	-33.4%[88.5 µM]	-0.6
COc1ccc(-c2cc3nc4c(c(=O)n3[nH]2)CN(C(=O)Cc2ccc(NC(C)=O)cc2)CC4)cc1	8.91µM*	4.6%	?	0.0
COc1ccc(-c2ccc(NC(=O)c3cccc(Cl)c3)cc2)nn1	.	.	.	17.8
Cc1nn2c(c1-c1ccccc1-c1ccccc1)N(CCC(C)C)CCC2	1.12µM*	?	-14.5%[88.5 µM]	-9.0
O=C1CN([S+](=O)([O-])c2ccc(F)cc2)CC(O)CN1C1Cc2ccccc2C1 (stereo unspecified)	.	.	.	-3.3
COc1ccccc1N1CCN(c2nc3c(S(=O)(=O)c4ccc(C)c(C)c4)nnn3c3ccc(Cl)cc23)CC1	-3.5%	-4.9%	.	-27.5*
Cc1cccc(CNC(=O)c2ccc(Cn3c(SCc4ccccc4)nc4cccnc43)cc2)c1	97.3%	?	.	-11.4
Cc1ccnc(NS(=O)(=O)c2ccc(NC(=O)Nc3ccc(S(=O)(=O)Nc4nccc(C)n4)cc3)cc2)n1	0.857µM*	?	?	-18.1
CCC(C)S(=O)(=O)c1oc(-c2ccc(F)cc2)nc1S(=O)(=O)c1ccc(F)cc1 (stereo unspecified)	?	28.2µM*	.	0.9
COc1ccc(Cn2c(=O)c(C(=O)N3CCN(c4ncccn4)CC3)nc3cccnc32)cc1	-18.3%	-21.4%	i	4.8
O=C1NCN(Cc2ccc(Cl)cc2)C12CCN(Cc1ccccc1C(F)(F)F)CC2	7.9%	14.3%	i	-2.7
CC12CC34CC(O)C5C(CO)(CO)CC(=O)CC5(C)C3CC1C2C4 (stereo unspecified)	.	3.0%	i	-1.0
CCCCN1CCN(C(=O)c2csc(N3CCN(c4cccc(Cl)c4)CC3)n2)CC1	?	?	1.0%	-10.7
N#Cc1ccc(OC(=O)c2cc(-c3ccc(Cl)cc3)on2)cc1	-4.6%	4.9%	.	2.3
NC(=O)[C@H]1CCCCc2c1[nH]c1ccc(Cl)cc21	.	-5.4%[23.9 µM]	-11.8%[27.3 µM]	3.7
SMILES	SNCA expr inh	HEK293 viab	GPT2 inhibitor	IP6K1 inh
COc1ccc(NC(=O)c2nc3sccn3c2-c2cccc(C(F)(F)F)c2)cc1	-28.2%	22.4µM*	?	7.3
CCCNc1cc(N2CCC(CCC(=O)NCc3cccc(OC)c3)CC2)ncn1	2.24µM*	2.0%	4.9%	15.6
O=[N+]([O-])c1ccc2c(c1)S(=O)(=O)C=C2	5.01µM*	?	-8.8%	.
O=C(/C=C/c1ccc(O)c(O)c1)OCCc1ccccc1	43.7%	-21.1%	-3.1%	.
Oc1cc(O)cc(C=Cc2ccc(O)c(O)c2)c1	-1.2%	-13.6%	4.32µM*	.
Cc1cccc(C)c1Oc1ncccc1CNC1CCN(C(C)C)CC1	-0.4%	-3.9%	i	33.2
CN(C)CCN1CCCN(C(=O)CCc2ccccc2)c2ccccc21	4.8%	2.7%	-6.7%	-5.2
CS(=O)(=O)c1ncc(Cl)c(C(=O)N2CCN(c3cccc(Cl)c3)CC2)n1	?	?	.	-25.7*
CC(C)(C)OC(=O)N1CCC(c2c(C(=O)NCc3ccccc3)cnn2-c2ccc(F)cc2)CC1	11.1%	10.9%	.	-10.8
COCCCNC(=O)C(C)(C)Oc1nn(Cc2cccc(Cl)c2)c2ccccc12	31.6µM*	?	-6.8%[88.5 µM]	0.4
c1ccc(CN2CCCCC2c2nc(CCOCC3CCCC3)no2)nc1 (stereo unspecified)	22.4µM*	4.2%[12.5 µM]	-6.1%	5.0
O=C(Nc1nc2ccc(F)cc2s1)c1nc(S(=O)(=O)Cc2ccccc2F)ncc1Cl	?	?	.	-39.7*
CCS(=O)(=O)c1ncc(Cl)c(C(=O)N2CCN(c3cccc(Cl)c3)CC2)n1	2.24µM*	3.55µM*	.	-5.6
CCC(CC)C(=O)NC[C@@H]1C=C(C)[C@H](Cc2nc3c(C)cccc3[nH]2)C[C@H]1C(C)C	?	14.1µM*	i	16.2
CCOC(=O)N1CCC(Nc2ccc(Cl)cc2N)CC1	-38.9%[25.6 µM]	-31.7%[23.9 µM]	8.91µM*	-12.3
COc1ccc(F)cc1-c1ccc(CN2CCC(NC(=O)Nc3ccccc3)C2)cc1 (stereo unspecified)	.	.	.	7.0
O=C(c1ccoc1)N1CCCN(Cc2ccc3c(c2)OCO3)c2ccccc21	-19.8%	-8.4%	-9.4%	8.3
CC(C)(O)CCc1cccc(C(=O)N(Cc2ccc3c(c2)OCO3)C2CC2)c1	4.7%	-7.4%	0.3%[11.5 µM]	-10.4
COc1ccc(CNC(=O)CCS(=O)(=O)c2cc3c4c(c2)CCN4C(=O)CC3)cc1	18.2%	-6.0%	.	-8.7
O=C(CNC(=O)c1ccc(-c2cccc(C(F)(F)F)c2)cc1)NCCc1ccc(F)cc1	-8.8%	-3.4%[12.5 µM]	?	3.8
COc1ccc(CNC(=O)C(N)c2c(C)n[nH]c2C)c(F)c1F (stereo unspecified)	7.7%	0.6%	-13.7%	7.9
c1ccc(Nc2cc3c(cn2)CN(Cc2ccsc2)CCN3)cc1	26.9%[87.6 µM]	?	?	12.0
COc1cccc(-c2cn3cc(C(=O)N4CCOCC4)nc3s2)c1	12.6µM*	?	2.1%	-8.5
C[C@H](C(=O)N1CCOCC1)C1CC[C@@]2(C)Cc3sc(-c4ccccc4)nc3[C@@H](C)[C@@H]2[C@H]1O (stereo partly specified)	3.16µM*	-7.3%	2.5%	0.3
CC(C)CN(CCCNC(=O)CN1C(=O)COc2ccc(S(=O)(=O)N3CCCCCC3)cc21)CC(C)C	28.2µM*	8.6%	.	10.0
Cc1ccc(Nc2ccnc(N3CCC(C(=O)NCC(F)(F)F)CC3)n2)cc1	19.2%	5.6%[12.5 µM]	-8.6%	-7.4

From PubChem BioAssay
